CHX counter = counter-screen for Shiga toxin inhibitors: cycloheximide protein synthesis inhibition; cell reporter, cycloheximide protein synthesis inhibition counterscreen; max response, %; 300,000 tested, 12% active; AID 2314; in the data active means max response mostly above about 13%, no sharp cut-off; inactive means mostly below about 14%; further: read at 38.3 µM for the half of the compounds with a filed dose; 0% is about no effect
Pf growth 96h = P. falciparum growth inhibition at 96 hours; P. falciparum luciferase reporter growth, 96 h; Potency, µM (titrated, usually from 28.7 µM), without a hit: at the top dose activity change, negative = inhibition, usual class: inhibitors; 320,000 tested, 6.9% active; active means well fitted inhibition curve with a large enough effect; inconclusive means small, poorly fitted or top-dose-only effect, or another doubt; inactive means no such curve, though single readings can be large or run the other way; further: potency means the concentration at half of the fitted maximal effect; on the % scale 0 is the no-effect control and ±100 the full control effect
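Infected RBCs, 2% Hct / 0.05% parasitemia final; luciferase-reporter P. falciparum; cpd 96 h, 37 C, 5% CO2; luciferase detection reagent; luminescence.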
NS1 function inh = blocks influenza NS1 protein function. AID 2326. Potency, µM (series often up to 46.1 µM), without a hit: at the highest dose activity, positive = more growth. 270,000 tested, 0.4% active; further: potency means the concentration at half of the fitted maximal effect; actives are rising curves; nearly all actives have a fitted effect of over 50% in size
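In this qHTS, NS1 from influenza A is expressed in budding yeast, where it slows growth. Cells are switched from glucose to 2% galactose medium (pH 6.0, -URA), treated with compound, and growth recovery is read at OD600.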
Shiga inhibitor = inhibitors of Shiga toxin in Vero cells; 290,000 tested, 9.2% active; inhibition, % at 38.7 µM; Vero cells, Shiga toxin protein synthesis inhibition reporter; in the data active means inhibition mostly above about 28%, no sharp cut-off; inactive means mostly below about 43%; further: 0% is about no effect
SARS PLpro yeast = inhibitors of SARS-CoV papain-like protease in yeast; S. cerevisiae expressing SARS-CoV PLpro, growth rescue; 330,000 tested, 0.19% active; Potency, µM (series often up to 32.9 µM), for inactives: at the top dose activity, positive = growth rescue, most hits filed as activators; further: potency means the concentration at half of the fitted maximal effect; 0% is about no effect; nearly all actives have a fitted effect of over 55% in size
Pf growth 48h = P. falciparum growth inhibition at 48 hours (one generation). P. falciparum luciferase growth in erythrocytes, 48 h. Potency, µM (series often up to 28.7 µM), inactives show at the top dose activity change, negative = inhibition, usual class: inhibitors. 310,000 tested, 5.9% active. AID 504832; active means well fitted inhibition curve with a large enough effect; inconclusive means small, poorly fitted or top-dose-only effect, or another doubt; inactive means no such curve, though single readings can be large or run the other way; further: potency means the concentration at half of the fitted maximal effect; on the % scale 0 is the no-effect control and ±100 the full control effect
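Read-out is firefly luciferase luminescence from an integrated reporter in P. falciparum, so falling signal marks reduced parasite growth. Infected erythrocytes were at 2% hematocrit and 0.1% parasitemia (final) in Albumax-supplemented RPMI 1640.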
* hit, by the source's call; ? = inconclusive; nt = no result given; [ ] = dose if it differs, or a comment. Shown are actives, neighbours in structure and some others; about 21% of the full set was active somewhere. Unless noted, the call rests on the fitted dose curve.

SMILES	CHX counter	Pf growth 96h	NS1 function inh	Shiga inhibitor	SARS PLpro yeast	Pf growth 48h
O=[N+]([O-])c1ccc(N2CCN(S(=O)(=O)c3cnc[nH]3)CC2)cc1	14	19%	0%	14	0%	-8%
CC(C)CCNC(=O)CN(C(=O)CCC(=O)Nc1nccs1)c1ccc2c(c1)OCCO2	35*	3%	6%	68*	1%	64%
CCCCOc1ccc(-c2nnn(CCC(=O)N3CCOCC3)n2)cc1	36*	9.3µM*	-72%	78*	-2%	67%
CN(C)c1ccc(N2CN=C3SCC(=O)N3C2)cc1	86*	?	4%	98*	-11%	1.5µM*
N#CCCN1C(=O)C2(OCCO2)c2ccccc21	-8	1%	6%	-1	0%	-22%[0.00184 µM]
CN1/C(=C\C(=S)NC(=O)c2cccc(Br)c2)C(C)(C)c2ccccc21	6	12µM*	26%	2	10%	?
O=C(O)CCC(=O)N1CC=C(c2ccccc2)CC1	50*	?	5%	79*	2%	nt
CC1CCN(C(=O)Cn2nnc(-c3ccccc3)n2)CC1	30*	?	-15%	83*	-4%	21%
CCSC1=C(C#N)C(c2cccc(Br)c2)CC(=O)N1 (centres undefined)	6	13%	-4%	4	5%	6.6µM*
COc1ccccc1-n1c(SCC(=O)Nc2ccccc2C)nc(O)cc1=O	-5	-15%	?	14	6%	2.6µM*
CCc1cccc(Oc2nn[nH]n2)c1	4	?	0%	3	8%	-19%
CN1CCN(C(c2ccccn2)c2cc(Cl)c3cccnc3c2O)CC1 (centres undefined)	-1	?	-5%	16	-24%	4.7µM*
Cc1cccc(NS(=O)(=O)c2ccc(C)c(C(=O)NCc3ccccn3)c2)c1	nt	-11%	nt	nt	-20%	2%
CC(=O)N1CCCN(C(=O)c2cc(COc3c(F)cccc3F)on2)CC1	4	0%	24%	12	3%	?
O=c1c2ccc(Cl)cc2nc2n1CC/C2=C\c1cccc(O)c1	2	?	-7%	18	-2%	13µM*
O=C(CSc1ccc2nnc(CCNC(=O)c3ccccc3)n2n1)NCc1ccco1	-2	6%	9%	-5	-1%	10%
CC1CCCCN1C(=O)CSc1nnc(-c2ccccc2F)o1 (centres undefined)	35*	3%	0%	94*	1%	131%
O=C(/C=C/c1ccc2c(c1)OCO2)NCCS(=O)(=O)N1CCN(c2ccc(F)cc2)CC1	nt	-24%	nt	nt	7%	?
CC(=O)N1CCN(c2nc3ccc(Br)cc3s2)CC1	27*	67%	0%	53*	-6%	85%
Cc1cc(C)cc(OCCCOc2cccc3cccnc23)c1	5	39%	-109%	-16	-32%	-12%
COc1ccc(S(=O)(=O)N(C)C)cc1NCC(=O)Nc1cccc(C#N)c1	-3	12µM*	nt	24	0%	?
Cc1ccc(-n2c(C)cc(/C=c3/sc4nc5ccccc5n4c3=O)c2C)cc1	35*	-39%	4%	87*	-5%	127%
Cc1ccc(SCC(Cc2ccccc2)N2CCN(C)CCC2=O)cc1 (centres undefined)	-2	nt	nt	2	nt	nt
CSc1nc(N)n2nc(-c3ccc(Cl)cc3)cc2n1	47*	261%	-5%	86*	-3%	151%
COc1cccc(COC(=O)C2CCN(S(=O)(=O)c3ccc(F)cc3)CC2)c1OC	nt	27%	nt	nt	-6%	2%
SMILES	CHX counter	Pf growth 96h	NS1 function inh	Shiga inhibitor	SARS PLpro yeast	Pf growth 48h
COCCn1c(C)cc(C(=O)COC(=O)c2cncc(Br)c2)c1C	36*	153%	-4%	54*	-22%	107%
COC(=O)c1[nH]c2c(c1C)C(=O)CC(c1cccc(OC)c1)C2 (centres undefined)	-2	?	0%	-7	0%	nt
Cc1ccc(NC(=O)CCc2c(C)nn(-c3ccc(N4CCOCC4)nn3)c2C)cc1	23*	?	-14%	7	2%	10%
CC(=O)N[C@H](Cc1ccc(O)cc1)C(=O)O	nt	nt	4%	nt	nt	nt
COc1cccc(Nc2ncnc3ccccc23)c1	31*	nt	-16%	99*	-11%	217%
O=C(Nc1ccc(N2CCOCC2)c(F)c1)c1cccs1	44*	130%	-2%	53*	-8%	71%
COc1ccc(-c2cccc(C(=O)NCC(=O)O)c2)cc1	23*	6%	-120%	35*	-1%	nt
Cc1cc([N+](=O)[O-])nn1CC(=O)NCc1cccs1	-3	8.3µM*	2%	-14	1%	31%
O=C(Nc1nc2c(s1)CN(Cc1ccccc1)CC2)c1c(F)cccc1F	30*	-82%	nt	42*	0%	1%
CC(C)(C)OC(=O)N1CCC[C@H]1C(=O)N/N=C/c1ccc2ncccc2c1	9	12µM*	-2%	22	0%	?
O=C(OC(C(=O)NC1CCCC1)c1cccnc1)C1=Cc2ccccc2OC1 (centres undefined)	-4	45%	-15%	-22	-3%	?
CC(=O)N1c2ccc(Cl)cc2C2C=CCC2C1c1cccc2ccccc12 (centres undefined)	0	9%	12%	12	-68%	13µM*
COc1ccc(NC(=O)Nc2cccc(C(F)(F)F)c2)cn1	6	?	-23%	31	-13%	13µM*
CC(=O)Nc1ccc(NC2=Nc3ccccc3N3C2=Nc2c(c(C)nn2-c2ccccc2)C3c2ccccc2)cc1 (centres undefined)	-2	?	11%	-32	?	0.93µM*
CC1CCCN(C(c2cccs2)c2nnnn2Cc2ccccc2)C1 (centres undefined)	-2	?	-25%	-8	-21%	nt
NCCSC(c1ccccc1)c1ccccc1	nt	nt	-4%	nt	nt	nt
CC(C)NC(=O)NC(=O)COC(=O)c1ccc([N+](=O)[O-])cc1Cl	-1	46%	nt	-12	0%	?
COCCCNC(=O)CSc1nc2cc3c(cc2c(=O)n1CCCC(=O)NCc1ccc(OC)cc1)OCO3	0	10µM*	nt	17	0%	-16%
